Reference: ChEMBL document CHEMBL1157539, “Thousands of chemical starting points for antimalarial lead identification” (Nature, 2010)

Assays:
Assay type in all cases: functional
Plasmodium falciparum [1] = assay: GSK_TCMDC: Inhibition of Plasmodium falciparum 3D7 in whole red blood cells, using parasite LDH activity as an index of growth. Test compounds present at 2uM
Plasmodium falciparum [2] = assay: GSK_TCMDC: Inhibition of Plasmodium falciparum Dd2 in whole red blood cells, using parasite LDH activity as an index of growth. Test compounds present at 2uM
HepG2 = assay: GSK_TCMDC: Percent inhibition of human HepG2 cell line. Test compounds present at 10uM.

SMILES | Inhibition (Plasmodium falciparum [1]) [%] | Inhibition (Plasmodium falciparum [2]) [%] | Inhibition (HepG2) [%]
O=C(NCCN1CCCC1)c1cccc(-c2ccc(-c3nc4cc(C(F)(F)F)ccc4[nH]3)cc2)c1 | 100 | 99 | 34
CCOc1ccccc1NC(=O)Nc1ccc2c(c1)CCN(C1CCC1)CC2.Cl | 88 | 2 | 15
O=C(O)C(F)(F)F.OCC1CCN(Cc2ccc(-c3ccc(-c4nc5cc(F)ccc5[nH]4)s3)cc2)CC1 | 100 | 98 | 14
Cc1cc(CN2CCC(N3CC(c4ccccc4)(c4ccccc4)OC3=O)C2)ccc1O (centres undefined) | 96 | 68 | 0
COc1cc2c(cc1OC)CC(NCCCCCCNCCc1ccc(Cl)cc1)CC2.Cl (centres undefined) | 98 | 0 | 50
O=C(/C=C/c1ccc(Cl)c(Cl)c1)NCC(CCCN1CCC(c2c[nH]c3ccccc23)CC1)c1ccccc1 (centres undefined) | 100 | 46 | 98
CN(C)CCCOc1ccc(CCNCc2cccc(Oc3ccc(Cl)cc3)c2)cc1.O=C(O)C(F)(F)F | 94 | 26 | 57
CC(=O)Nc1cccc(CNCc2ccc(-c3cnc(N4CCCC(c5ccccc5)C4)nc3)cc2)c1.O=CO (centres undefined) | 84 | 22 | 16
O=C(c1ccco1)c1cn(CCOc2ccccc2)c2ccccc12 | 98 | 10 | 5
Nc1ncc(-c2cccc(OCc3ccccc3)c2)cc1-c1nnc2ccc(Cl)nn12 | 94 | 7 | 0
CC(NC(C)c1cccc(Cl)c1)C(=O)Nc1cc(C(F)(F)F)ccc1N1CCOCC1 (centres undefined) | 89 | 33 | 30
CCCc1cc(C(=O)N[C@@H](Cc2ccccc2)[C@H](O)CNC(C)C)c(F)c(N2CCCC2=O)c1 | 90 | 22 | 0
Cn1cncc1CCN(Cc1ccc(-c2ccc(C(F)(F)F)cc2)cc1)C(=O)Cn1c(CCc2cccc(F)c2F)cc(=O)c2cccnc21 | 100 | 97 | 44
COc1ccc(-c2nc(-c3ccc([N+](=O)[O-])cc3)no2)cc1OC | 96 | 0 | 14
COc1ccc(CCNC(=O)c2ccccc2O)cc1-c1ccc(C(C)(C)C)cc1 | 95 | 96 | 25
CCc1ccccc1N1CCN(CCCC(=O)c2ccc(NC(=O)c3ccc(Cl)cc3)cc2)CC1 | 90 | 4 | 17
N#Cc1ccc(N(CCOC(=O)c2ccc(Br)s2)Cc2ccccc2C(F)(F)F)cc1C(F)(F)F | 82 | 48 | 8
CCCC(=O)c1cnc2c(Oc3cc(Cl)ncn3)cccc2c1Nc1ccccc1C | 99 | 85 | 6
Br.CC1(C)N=C(N)N=C(N)N1OCCc1ccc2ccccc2c1 | 96 | 95 | 65
C=CCN1C(=O)CN(S(=O)(=O)c2ccc(-n3nc(C)cc3C)cc2)C1=S | 93 | 0 | 5
CN(CCCCCNC(=O)/C=C/c1ccc(Cl)c(Cl)c1)CCc1c[nH]c2ccccc12 | 91 | 18 | 40

SMILES | Inhibition (Plasmodium falciparum [1]) [%] | Inhibition (Plasmodium falciparum [2]) [%] | Inhibition (HepG2) [%]
Cc1csc2nc(-c3ccccn3)nc(Nc3ccncn3)c12.O=C(O)C(F)(F)F | 97 | 85 | 47
O=C(NCCNc1ccnc2cc(Cl)ccc12)c1ccccc1F | 99 | 98 | 30
CCN(CC)CCNC(=O)c1ccc(NC(=O)c2cc3c(C)nn(-c4ccc(Cl)cc4)c3s2)cc1.Cl | 95 | 78 | 24
CC1=C(C(=O)Nc2ccc(Cl)cc2)C(c2ccncc2)n2nc(C(F)(F)F)nc2N1 (centres undefined) | 87 | 49 | 25
O=C(NCCCN1CCCC1=O)NCc1ccccc1 | 99 | 4 | 8
CS(=O)(=O)c1ccc(-c2cc(C(F)(F)F)nc(N[C@@H]3CCCC[C@H]3OCc3ccccc3)n2)cc1 | 100 | 99 | 8
CC1CCC2(CC1)NC(N)=NC(=N)N2OCCCCCCCCO (centres undefined) | 96 | 87 | 2
COc1ccc2ncc(F)c(CCN3CC(O)C(CNCc4ccccc4)C3)c2n1.Cl (centres undefined) | 89 | 22 | 19
Cc1cccc2nc(-c3ccc(-c4cccc(NC(=O)Nc5ccsc5)c4)cc3)[nH]c12 | 100 | 24 | 24
COc1ccc(CNC2CCN(C)CC2)cc1-c1ccc(S(=O)(=O)NC2CCC2)s1.O=C(O)C(F)(F)F | 100 | 94 | 32
CN1CCC(N2CCN(Cc3cccc(-c4cccc(-c5nc6ccccc6[nH]5)c4)c3)CC2)CC1.O=C(O)C(F)(F)F | 100 | 100 | 19
COc1nc2c(N3CCN(CCNCc4ccc5c(n4)NC(=O)CO5)CC3)ccnc2cc1F.Cl | 100 | 9 | 18
CCn1c(-c2nonc2N)nc2c(-c3cccc(NC(=O)Nc4cccc(Cl)c4)c3)ncc(OCCCN)c21.O=C(O)C(F)(F)F | 91 | 78 | 9
CC(=O)Nc1ccc(OCCCN(Cc2ccccc2C(F)(F)F)c2ccc(C(F)(F)F)c(C#N)c2)c(Cl)c1 | 85 | 43 | 5
COc1cccc2c(NN=Cc3ccc(Cl)cc3)ccnc12 | 99 | 39 | 26
CCOC(=O)Nc1cc(-c2csc(N=C(N)N)n2)cc([N+](=O)[O-])c1 | 100 | 88 | 12
Cc1cccc2nc(-c3ccc(-c4cccc(CN5CCC(CO)CC5)c4)s3)[nH]c12.O=C(O)C(F)(F)F | 99 | 61 | 20
O=C(Nc1ccc(F)cc1)c1ccc(C(=O)NC2CCN(CC3CCCCC3)CC2)cc1.O=C(O)C(F)(F)F | 99 | 0 | 34
CCNc1cc(C(=O)N[C@@H](Cc2ccccc2)[C@H](O)CN[C@H](C)C(C)(C)C)cc(N2CCCCS2(=O)=O)c1.Cl | 95 | 41 | 4
Cn1cccc1C(=O)C(=O)Nc1cccc(-c2ccc(-c3nc4cc(C(F)(F)F)ccc4[nH]3)cc2)c1 | 94 | 27 | 62
O=C(NC1CCN(Cc2cccc(C(F)(F)F)c2)CC1)c1ccc(-c2cccc(Cl)c2)s1.O=C(O)C(F)(F)F | 89 | 33 | 26

SMILES | Inhibition (Plasmodium falciparum [1]) [%] | Inhibition (Plasmodium falciparum [2]) [%] | Inhibition (HepG2) [%]
O=C(Nc1ccc(N2CCCN(Cc3cccc(F)c3)CC2)cc1)c1cccs1.O=C(O)C(F)(F)F | 96 | 96 | 2
CCOc1ccc2nc(N(CCCn3ccnc3)C(=O)C=Cc3cccs3)sc2c1.Cl | 97 | 97 | 0
CC(C)CCN(Cc1cncn1Cc1cccc(C(F)(F)F)c1)C(=O)c1ccccc1C#N | 99 | 96 | 0
CCNc1cc(C(=O)N[C@@H](Cc2ccc(F)c(F)c2)[C@H](O)CNC2CCCCC2)cc(N2CCCCS2(=O)=O)c1.Cl | 100 | 84 | 1
O=C(Nc1ccc(Cl)cc1)OCCn1nnnc1C(c1ccc(Cl)cc1)N1CCOCC1 (centres undefined) | 90 | 79 | 1
Cc1cc(F)ccc1-c1nc(NCCCN2CCCC2=O)nc2c1ccc(=O)n2-c1c(F)cccc1F | 88 | 80 | 0
CCCCCCCCCCS(=O)(=O)N[C@H](COCc1cccc(Oc2ccccc2)c1)COP(=O)([O-])OC.[Li+] | 87 | 0 | 0
COCc1cc(C)nc2sc(C(=O)Nc3cc(C(C)(C)C)ccc3O)c(N)c12 | 85 | 57 | 0
Cc1ccc(-n2c(C)nc3c(Nc4ccc(-c5ccncc5)cc4)ncnc32)c(C)c1 | 99 | 99 | 38
C/N=C(/Nc1c(Cl)cccc1Cl)N(C)C.O=C(O)/C=C/C(=O)O | 98 | 1 | 0
O=C(Nc1ccc(Cl)cc1Cl)N[C@H]1CCN(CCCCCNC(=O)C2CC2c2ccc(Cl)c(Cl)c2)C1 (some centres undefined) | 94 | 0 | 37
COc1ccc(NC(=O)Nc2cccc(-c3cccc(-c4nc5cccc(C)c5[nH]4)c3)c2)cc1 | 100 | 43 | 0
Br.C=CCNC(CCCCC)c1ccc(OCCOc2ccc(C(CCCCC)NCC=C)cc2)cc1 (centres undefined) | 88 | 48 | 100
Cl.NC1=NC2(CCCC2)C(c2ccc(Cl)c(Cl)c2)C(N)=N1 (centres undefined) | 92 | 3 | 7
CC(Oc1cccc(Cl)c1)C(=O)N1CCc2ccccc21 (centres undefined) | 94 | 77 | 4
Cc1[nH]cnc1CSCCN/C(=N\C#N)NCCCCCCCCN/C(=N/C#N)NCCSCc1nc[nH]c1C | 81 | 48 | 1
CCCCCOc1ccc(C(=NC)N(CCCCC)CCCCC)c2ccccc12.I | 96 | 80 | 70
Br.CCc1ccc(OCCCON2C(=N)N=C(N)NC2(C)C)cc1 | 95 | 95 | 64
Br.C=CCc1cc(C)ccc1OCCCON1C(N)=NC(N)=NC1(C)C | 96 | 96 | 64
O=C(c1ccc(Cl)cc1)N1CCOC(CCN2CCC(c3ccccc3)CC2)(c2ccc(Cl)c(Cl)c2)C1 (centres undefined) | 98 | 68 | 19
Oc1ccc(CCNc2nc(N/N=C/C=C/c3ccc(Cl)cc3)nc(N3CCNCC3)n2)cc1 | 98 | 52 | 17
